Data from PubChem BioAssay (NCI).
About 79,000 compounds went through this panel and 15% of them were active in at least one assay; those are over-represented in the sample as a whole. Values without a mark were called inactive. The source made the active and inactive calls. No stated cut-off is given here; in the data, active means growth inhibition above about 70%; inactive means the rest.

Key:
[1] = NCI Yeast Anticancer Drug Screen. Data for the rad50 strain (AID 155);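 further: 0% = growth of vehicle-only cultures of the same strain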; details: S. cerevisiae rad50 strain growth inhibition, active compounds read high
How it was run: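 A DNA repair-deficient yeast mutant serves as the test organism; compound-induced growth inhibition is calculated against vehicle-treated cells.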

[2] = NCI Yeast Anticancer Drug Screen. Data for the mec2-1 strain (AID 157); details: S. cerevisiae mec2-1 strain, active compounds read high
How it was run: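 Using mec2-1 yeast: add compound, measure growth, express inhibition versus vehicle-treated cultures.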

[3] = NCI Yeast Anticancer Drug Screen. Data for the sgs1 mgt1 strain (AID 161);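 further: 0% = growth of cultures given vehicle only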; details: S. cerevisiae sgs1 mgt1 strain, active compounds read high
How it was run: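 Yeast cells carrying a defined DNA-repair defect were exposed to test compounds. Growth inhibition was measured relative to vehicle-treated controls.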

[4] = NCI Yeast Anticancer Drug Screen. Data for the cln2 rad14 strain (AID 165);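 further: 0% = growth equal to vehicle treated cultures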; details: S. cerevisiae cln2 rad14 strain, active compounds read high
How it was run: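 Yeast strain cln2 rad14, bearing defects in cell cycle control and DNA repair, serves as the test system; values reflect growth inhibition compared with vehicle.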

[5] = NCI Yeast Anticancer Drug Screen. Data for the bub3 strain (AID 167); details: S. cerevisiae bub3 mutant strain, active compounds read high
How it was run: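 Inhibition values come from growth of compound-treated mutant yeast normalised to vehicle-treated controls.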

[6] = NCI Yeast Anticancer Drug Screen. Data for the mlh1 rad18 strain (AID 175); details: S. cerevisiae mlh1 rad18 strain growth inhibition, active compounds read high
How it was run: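 Steps: expose repair-defective yeast to compound; measure growth; express inhibition against vehicle-treated controls.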

[7] = at 5.0 µM (retest, dose inferred, filed as 0.5)
[8] = at 50.0 µM (retest, dose inferred, filed as 5.0)

## OCc1ccc(OCc2ccccc2)c(OCc2ccccc2)c1
[1]; [7]
  growth inhibition: 6%
[1]; [8]
  growth inhibition: 15%
[1]; at 50.0 µM
  growth inhibition: 88.2% (active)
[2]; [7]
  growth inhibition: 7%
[2]; [8]
  growth inhibition: 14%
[2]; at 50.0 µM
  growth inhibition: 77.1% (active)
[3]; [7]
  growth inhibition: -8%
[3]; [8]
  growth inhibition: 47%
[3]; at 50.0 µM
  growth inhibition: 92.8% (active)
[4]; [7]
  growth inhibition: 51%
[4]; [8]
  growth inhibition: 26%
[4]; at 50.0 µM
  growth inhibition: 80.3% (active)
[5]; [7]
  growth inhibition: 10%
[5]; [8]
  growth inhibition: 55%
[5]; at 50.0 µM
  growth inhibition: 94.5% (active)
[6]; [7]
  growth inhibition: 0%
[6]; [8]
  growth inhibition: 62%
[6]; at 50.0 µM
  growth inhibition: 96.5% (active)

## CC(=O)ON=C1C=CC(=C(C#N)c2ccccc2)C=C1
[1]; [7]
  growth inhibition: 44%
[1]; [8]
  growth inhibition: 99% (active)
[1]; at 50.0 µM
  growth inhibition: 97.2% (active)
[2]; [7]
  growth inhibition: 41%
[2]; [8]
  growth inhibition: 100% (active)
[2]; at 50.0 µM
  growth inhibition: 99.1% (active)
[3]; [7]
  growth inhibition: 46%
[3]; [8]
  growth inhibition: 100% (active)
[3]; at 50.0 µM
  growth inhibition: 64.1%
[4]; [7]
  growth inhibition: 88% (active)
[4]; [8]
  growth inhibition: 100% (active)
[4]; at 50.0 µM
  growth inhibition: 98.2% (active)
[5]; [7]
  growth inhibition: 72% (active)
[5]; [8]
  growth inhibition: 100% (active)
[5]; at 50.0 µM
  growth inhibition: 66.3%
[6]; [7]
  growth inhibition: 49%
[6]; [8]
  growth inhibition: 99% (active)
[6]; at 50.0 µM
  growth inhibition: 99.5% (active)

## CC1=NC2=NC(CCCC(=O)OCc3ccc(Cl)c(Cl)c3)=NC3=CC=CC(=N1)N32
[1]; [7]
  growth inhibition: 9%
[1]; [8]
  growth inhibition: 54%
[1]; at 50.0 µM
  growth inhibition: 61.1%
[2]; [7]
  growth inhibition: 17%
[2]; [8]
  growth inhibition: 52%
[2]; at 50.0 µM
  growth inhibition: 31.1%
[3]; [7]
  growth inhibition: 5%
[3]; [8]
  growth inhibition: 60%
[3]; at 50.0 µM
  growth inhibition: 67.7%
[4]; [7]
  growth inhibition: 6%
[4]; [8]
  growth inhibition: 46%
[4]; at 50.0 µM
  growth inhibition: 41%
[5]; [7]
  growth inhibition: 1%
[5]; [8]
  growth inhibition: 38%
[5]; at 50.0 µM
  growth inhibition: 7.65%
[6]; [7]
  growth inhibition: 5%
[6]; [8]
  growth inhibition: 58%
[6]; at 50.0 µM
  growth inhibition: 63.1%

## [N-]=[N+]=Nc1c(Cc2ccccc2)c(=O)oc2ccccc12
[1]; [7]
  growth inhibition: 15%
[1]; [8]
  growth inhibition: 73% (active)
[1]; at 50.0 µM
  growth inhibition: 65.3%
[2]; [7]
  growth inhibition: -8%
[2]; [8]
  growth inhibition: 58%
[2]; at 50.0 µM
  growth inhibition: 73.9% (active)
[3]; [7]
  growth inhibition: 3%
[3]; [8]
  growth inhibition: 73% (active)
[3]; at 50.0 µM
  growth inhibition: 75.7% (active)
[4]; [7]
  growth inhibition: 11%
[4]; [8]
  growth inhibition: 35%
[4]; at 50.0 µM
  growth inhibition: 58.8%
[5]; [7]
  growth inhibition: -17%
[5]; [8]
  growth inhibition: 87% (active)
[5]; at 50.0 µM
  growth inhibition: 77.7% (active)
[6]; [7]
  growth inhibition: -3%
[6]; [8]
  growth inhibition: 82% (active)
[6]; at 50.0 µM
  growth inhibition: 66.9%

## CC12CCCC1C1CC=C3CC(OC=O)CCC3(C)C1CC2 (configuration not stated)
[1]; [7]
  growth inhibition: 1%
[1]; [8]
  growth inhibition: 4%
[1]; at 50.0 µM
  growth inhibition: 13.4%
[2]; [7]
  growth inhibition: 10%
[2]; [8]
  growth inhibition: 3%
[2]; at 50.0 µM
  growth inhibition: 1.5%
[3]; [7]
  growth inhibition: 0%
[3]; [8]
  growth inhibition: 25%
[3]; at 50.0 µM
  growth inhibition: 40.9%
[4]; [7]
  growth inhibition: -37%
[4]; [8]
  growth inhibition: -5%
[4]; at 50.0 µM
  growth inhibition: 38.8%
[5]; [7]
  growth inhibition: -8%
[5]; [8]
  growth inhibition: 44%
[5]; at 50.0 µM
  growth inhibition: -13.4%
[6]; [7]
  growth inhibition: -1%
[6]; [8]
  growth inhibition: -2%
[6]; at 50.0 µM
  growth inhibition: -12.3%

## Clc1ccc(-c2nc3ccc(Cl)cc3[nH]2)cc1
[1]; [7]
  growth inhibition: -2%
[1]; [8]
  growth inhibition: 90% (active)
[1]; at 50.0 µM
  growth inhibition: 76.8% (active)
[2]; [7]
  growth inhibition: -3%
[2]; [8]
  growth inhibition: 88% (active)
[2]; at 50.0 µM
  growth inhibition: 86.7% (active)
[3]; [7]
  growth inhibition: -5%
[3]; [8]
  growth inhibition: 93% (active)
[3]; at 50.0 µM
  growth inhibition: -30.9%
[4]; [7]
  growth inhibition: 0%
[4]; [8]
  growth inhibition: 92% (active)
[4]; at 50.0 µM
  growth inhibition: 84.3% (active)
[5]; [7]
  growth inhibition: 19%
[5]; [8]
  growth inhibition: 96% (active)
[5]; at 50.0 µM
  growth inhibition: 88% (active)
[6]; [7]
  growth inhibition: -38%
[6]; [8]
  growth inhibition: 54%
[6]; at 50.0 µM
  growth inhibition: 35.3%

## c1ccc(-c2cnc3nc4ccccc4nc3n2)cc1
[1]; [7]
  growth inhibition: -7%
[1]; [8]
  growth inhibition: 89% (active)
[1]; at 50.0 µM
  growth inhibition: 94.9% (active)
[2]; [7]
  growth inhibition: 4%
[2]; [8]
  growth inhibition: 76% (active)
[2]; at 50.0 µM
  growth inhibition: 50.6%
[3]; [7]
  growth inhibition: 12%
[3]; [8]
  growth inhibition: 73% (active)
[3]; at 50.0 µM
  growth inhibition: 95.8% (active)
[4]; [7]
  growth inhibition: -11%
[4]; [8]
  growth inhibition: 3%
[4]; at 50.0 µM
  growth inhibition: 36.5%
[5]; [7]
  growth inhibition: 16%
[5]; [8]
  growth inhibition: 77% (active)
[5]; at 50.0 µM
  growth inhibition: 92% (active)
[6]; [7]
  growth inhibition: 7%
[6]; [8]
  growth inhibition: 93% (active)
[6]; at 50.0 µM
  growth inhibition: 89.5% (active)

## CC(=O)Oc1cc2c(cc1OC(C)=O)OCC(c1ccc(C)cc1)C2 (configuration not stated)
[1]; [7]
  growth inhibition: 8%
[1]; [8]
  growth inhibition: 65%
[1]; at 50.0 µM
  growth inhibition: 53.1%
[2]; [7]
  growth inhibition: 8%
[2]; [8]
  growth inhibition: 49%
[2]; at 50.0 µM
  growth inhibition: 57.9%
[3]; [7]
  growth inhibition: 4%
[3]; [8]
  growth inhibition: 61%
[3]; at 50.0 µM
  growth inhibition: 32.1%
[4]; [7]
  growth inhibition: 2%
[4]; [8]
  growth inhibition: 72% (active)
[4]; at 50.0 µM
  growth inhibition: 64%
[5]; [7]
  growth inhibition: 8%
[5]; [8]
  growth inhibition: 87% (active)
[5]; at 50.0 µM
  growth inhibition: 73.7% (active)
[6]; [7]
  growth inhibition: 0%
[6]; [8]
  growth inhibition: 64%
[6]; at 50.0 µM
  growth inhibition: 75.8% (active)

## CCOC(=O)c1c(-c2ccccc2)csc1NC(=O)CBr
[1]; [7]
  growth inhibition: 22%
[1]; [8]
  growth inhibition: 98% (active)
[1]; at 50.0 µM
  growth inhibition: 99.1% (active)
[2]; [7]
  growth inhibition: 11%
[2]; [8]
  growth inhibition: 99% (active)
[2]; at 50.0 µM
  growth inhibition: 98.3% (active)
[3]; [7]
  growth inhibition: 30%
[3]; [8]
  growth inhibition: 99% (active)
[3]; at 50.0 µM
  growth inhibition: 52.5%
[4]; [7]
  growth inhibition: 3%
[4]; [8]
  growth inhibition: 98% (active)
[4]; at 50.0 µM
  growth inhibition: 91.8% (active)
[5]; [7]
  growth inhibition: 7%
[5]; [8]
  growth inhibition: 97% (active)
[5]; at 50.0 µM
  growth inhibition: 94.2% (active)
[6]; [7]
  growth inhibition: 49%
[6]; [8]
  growth inhibition: 98% (active)
[6]; at 50.0 µM
  growth inhibition: 99.2% (active)
